About 83,000 compounds went through this panel and 20% of them were active in at least one assay; those are over-represented in the sample as a whole.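 Cells were grown in 96-well plates and exposed to the test compound at a single concentration for 48 hours; results are reported as percent growth, with values below 10 considered active.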 A number with no mark means an inactive call. Activity calls are given as the source filed them.

For this experiment, the system named is MDA-MB-435 melanoma. As to the kind of experiment: NCI-60 one-dose screen, 48 h (100 = growth as untreated, 0 = no growth, -100 = all killed). As to conditions: 10 µM unless noted. The method, then:
Growth inhibition of the MDA-MB-435 human Melanoma tumor cell line is measured as a screen for anti-cancer activity. Cells are grown in 96 well plates and exposed to the test compound for 48 hours. Compounds are tested at a single concentration, which is 10^-5 M for most compounds. The reported endpoint is percent growth (GI% or GIPRCNT), where numbers from 0 - 100% represent growth inhibition, and numbers from -100% - 0 represent cell death. For example, a value of 40 represents 60% growth inhibition. A value of 0 means no net growth occurred over the course of the experiment. A value of -40 indicates 40% of cells at the beginning of the experiment died by the end of the experiment. A value of -100 means all cells are dead at the end of the experiment.
NCI-60 Human Tumor Cell Lines Screen was performed using the standard one-dose NCI protocol, which is described in more detail at https://dtp.cancer.gov/discovery_development/nci-60/default.htm.
Compounds with GIPRCNT values below 10 were considered active. Activity score was based on GIPRCNT using the following formula: […]
Score is 0 for GIPRCNT values of 100 or above, 50 for GIPRCNT values of 0, and 100 for GIPRCNT values of -100.
Take `O=C1CN(Cc2ccc(C(=O)NO)cc2)C(=O)[C@@H](Cc2ccccc2)N1`: the growth is 100%.

In the case of `Cn1cc(-c2nnc(-c3ccccc3)s2)c2cc(Br)cnc21`, the growth was 92.6%.

As to `C#CCNC(=O)CC[C@]1(C)[C@H]2CC[C@@H]3[C@@H]([C@@](C)(O)CCC=C(C)C)CC[C@@]3(C)[C@]2(C)CC[C@H]1C(=C)C`, the growth was 43.2% [100 µM].

For `C=C(C)[C@@H]1CC[C@]2(COCCCN)CC[C@]3(C)[C@H](CC[C@@H]4[C@@](C)(CCCNCCCN)[C@H](C(=C)C)CC[C@]43C)[C@@H]12`, the growth is -68.5% [100 µM] (active).

Consider `CCCC(NC(=O)OCc1ccccc1)C(=O)O` (stereo not given), for which the growth is 109%.

On to `CC1Cc2c(ncnc2-n2cnc3ccccc32)N(C)c2ccccc21` (stereo not given), for which the growth was -23.7% (active).

Regarding `COc1ncc(-c2ccc3nccc(C#CCCCCC(=O)NO)c3c2)cc1NS(=O)(=O)c1ccc(F)cc1F`, the growth is -7.72% (active).

With `COc1ccc(C(=O)c2nccc3cc(OC)c(OC)cc23)cc1OC`, the growth is 119%.

Turning to `COc1ccc(NCc2cn(-c3ccc(C(=O)O)cc3)nc2-c2ccc(C(=O)O)cc2)cc1C(F)(F)F`, the growth is 101%.

In the case of `CC(=O)n1cc(C=O)c2ccccc21`, the growth is 109%.

Consider `C=C1C(=O)O[C@H]2[C@H]1CC/C(COC(=O)NCc1ccc(Cn3c(=O)sn(-c4ccc(Cl)cc4)c3=O)cc1)=C\CC[C@@]1(C)O[C@@H]21`, for which the growth was 82.9%.

With `O=[N+]([O-])c1cc(CCl)ccc1OCCBr`, the growth was 104%.

For `CC(C)(C)c1cc(C(=O)Nc2ccccc2C(=O)NCCN)cc(C(C)(C)C)c1`, the growth is -73.3% (active).

As for `CCOC(=O)c1nc2c3ccccc3ccn2c1C(=O)OC`, the growth was 96.5%.

On to `CCOC(=O)CC(c1ccccc1)C(C#N)c1ccccc1` (stereo not given), for which the growth is 96.4%.

For `Cc1ccc(S(=O)(=O)N/N=C2\CC3CCC2(C)C3(C)C)cc1` (stereo not given), the growth was 103%.

Regarding `CNC(=O)c1cc(Oc2cccc3nc(NC(=O)Nc4cc(C(F)(F)F)cc(C(F)(F)F)c4)ccc23)ccn1`, the growth is 40.2%.

For `O=C(CCCCCCSc1nc(-c2ccc(Cl)cc2)cc(-c2ccc(Cl)cc2)n1)NO`, the growth was 43.5%.

With `O=C1/C(=C\c2cn(CC(O)CN3CCCCC3)c3ccccc23)c2ccccc2N1c1c(Cl)cccc1Cl` (stereo not given), the growth was -93.3% (active).

As for `COc1ccc2nc3cc(Cl)ccc3c(Nc3ccc(O)cc3)c2c1`, the growth was 96%.

`Cc1cc(N2CCCCCC2)nc(N2CCN(CC(=O)Nc3ccc4c(ccn4Cc4ccccc4)c3)CC2)n1`: the growth is 67.7%.

`O=C(Nc1cccc2cccnc12)c1cc(C(=O)c2ccc(Cl)cc2)n2ccc(-c3ccncc3)cc12`: the growth is 97.6%.

For `COc1ccc(C(=O)CCC(=O)O)cc1`, the growth was 107%.

For `c1cc2ccc1CNCCN1CCNCc3ccc(cc3)Oc3ccc(cc3)CNCCN(CCNCc3ccc(cc3)O2)CCNCc2ccc(cc2)Oc2ccc(cc2)CNCC1`, the growth is -96.3% (active).

`O=C(N=c1n(-c2ccccc2)nc2n1CCN2C1=NCCN1C(=O)c1ccc(Cl)cc1)c1ccc(Cl)cc1`: the growth is 70.5%.

As to `CC(C)[N+](C)(C)CC(O)COc1cccc2ccccc12` (stereo not given), the growth was 118%.

For the compound `CC(C)=CC/C=C(/C)[C@H]1CC[C@]2(C)[C@@H]1CC[C@@H]1[C@@]3(C)CC/C(=N/O)C(C)(C)[C@@H]3CC[C@]12C`, the growth was 52.2% [100 µM].

Regarding `CC[C@]12C=CCN3CC[C@@]4(c5ccc(OC)cc5N(C)[C@H]4[C@@](O)(C(=O)OC)[C@@H]1OC(=O)CCC(=O)O[C@H]1CC[C@H]4[C@@H]5CCC6=CC(=O)CC[C@@H]6[C@H]5CC[C@]14C)[C@@H]32`, the growth is 7.01% [100 µM] (active).

Consider `COC(=O)[C@]1(C)CC[C@]2(C)CC[C@]3(C)C(=CC(=O)[C@@H]4[C@@]5(C)CCC(=O)NC(C)(C)[C@@H]5CC[C@]43C)[C@@H]2C1`, for which the growth was -48.8% [100 µM] (active).

For the compound `COc1cc2c(cc1OC(C)=O)C(=O)CCCC2`, the growth is 102%.

Regarding `C[C@H]1[C@H](C)CC[C@]2(COC(=O)CCC(=O)O)CC[C@]3(C)C(=CC[C@@H]4[C@@]5(C)CCCNC(C)(C)[C@@H]5CC[C@]43C)[C@H]12`, the growth is 79.6% [100 µM].

Turning to `COc1cc(/C=C/C(=O)/C=C/c2ccc(-n3ccnc3C)cc2)ccc1O`, the growth was -3.29% (active).

Consider `O=C(O)c1ccccc1C(F)(F)F`, for which the growth was 107%.

As for `CCNc1cc2c(cc1Br)-c1ccccc1C2=O`, the growth is 114%.

`CCCCCC1CCCCN1C(=O)OCCCC` (stereo not given): the growth is 105%.

Take `CCOC(=O)n1cc(C2=C(c3ccc(OC)c(OC)c3)COC2=O)c2ccccc21`: the growth is -18.4% (active).

For the compound `N=C(N)c1ccc(-c2ccc(-c3ccc(-c4cccs4)s3)s2)cc1F`, the growth is 94.1%.

Take `CCN(CC)c1ccc2cc(C(Nc3ccc(Br)c(C(F)(F)F)c3)c3nnnn3C(C)(C)C)c(=O)oc2c1` (stereo not given): the growth was 99.4%.

For `CCOC(=O)c1nn(C2CCCCO2)c2ccc(NC(=O)CN3CCOCC3)cc12` (stereo not given), the growth was 106%.

In the case of `Nc1ccc2c(c1)Cc1cc(NC(=O)C(F)(F)F)ccc1-2`, the growth was 102%.

The values are drawn from PubChem BioAssay (NCI).
